# High-throughput results as filed in PubChem.
# Shown are actives, neighbours in structure and some others; about 6.9% of the full set was active somewhere.
# L3MBTL1 inh: qHTS Assay for the Inhibitors of L3MBTL1; Lethal(3)malignant brain tumor-like protein 1 (Homo sapiens), Q9Y468; AlphaScreen L3MBTL1–H3K9me1 peptide binding; Potency, µM (titrated, usually from 57.1 µM), for the others: at the top dose activity, negative = inhibition, actives largely listed as inhibitors; AID 485360, 2010; 230,000 compounds, 0.66% hits; further: on the % scale 0 is the no-effect control and ±100 the full control effect; nearly all actives have a fitted effect of over 60% in size
#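 Read-out is AlphaScreen signal from streptavidin donor and nickel chelate acceptor beads (10 ug/mL final each) bridging L3MBTL1 (50 nM) and biotinylated K9-monomethylated H3(1-15) peptide (75 nM), after 30 min compound exposure at room temperature.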
# JMJD2A Tudor inh: qHTS Assay for Inhibitors of JMJD2A-Tudor Domain. Lysine-specific demethylase 4A (Homo sapiens), O75164. AlphaScreen JMJD2A-Tudor / H3K4me3 peptide binding. Potency, µM (series often up to 114 µM), for the others: top-dose activity change, negative = inhibition, usual class: inhibitors. 390,000 compounds, 4.4% hits. AID 504339, 2011; further: on the % scale 0 is the no-effect control and ±100 the full control effect; nearly all actives have a fitted effect of over 50% in size
# PLK1 PBD block: qHTS for Inhibitors of PLK1-PDB (polo-like kinase 1 - polo-box domain): Primary Screen; Serine/threonine-protein kinase PLK1 (Homo sapiens), P53350; Plk1 PBD binding of FITC phosphopeptide, fluorescence polarization; Potency, µM, for inactives: max response, negative = inhibition, hits mostly inhibitors; 360,000 compounds, 2.8% hits; further: series mostly up to about 57 µM; on the % scale 0 is the no-effect control and ±100 the full control effect; nearly all actives have a fitted effect of over 65% in size
# BAZ2B inh: qHTS Assay for Inhibitors of BAZ2B; Bromodomain adjacent to zinc finger domain protein 2B (Homo sapiens), Q9UIF8; 360,000 compounds, 4.4% hits; Potency, µM (doses to about 114 µM), for the others: top-dose activity change, negative = inhibition, most hits filed as inhibitors; AlphaScreen BAZ2B-H3K14Ac peptide displacement; AID 504333, 2011; further: on the % scale 0 is the no-effect control and ±100 the full control effect; nearly all actives have a fitted effect of over 60% in size
#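 Compounds, titrated to a top concentration of 110 uM, were incubated 30 min at room temperature with preformed BAZ2B/acetyl-K14 H3 peptide complex (50 nM each). Proximity signal was measured by AlphaScreen after 20 min with beads.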
# VDR inhibitor: Inhibitors of the vitamin D receptor (VDR): qHTS; 400,000 compounds, 0.93% hits; VDR-SRC2-3 peptide fluorescence polarization, 2 h; Vitamin D3 receptor (Homo sapiens), P11473; Potency, µM, inactives show max response, negative = inhibition, hits mostly inhibitors; further: on the % scale 0 is the no-effect control and ±100 the full control effect
# Target sequence (P11473 whole entry, looked up): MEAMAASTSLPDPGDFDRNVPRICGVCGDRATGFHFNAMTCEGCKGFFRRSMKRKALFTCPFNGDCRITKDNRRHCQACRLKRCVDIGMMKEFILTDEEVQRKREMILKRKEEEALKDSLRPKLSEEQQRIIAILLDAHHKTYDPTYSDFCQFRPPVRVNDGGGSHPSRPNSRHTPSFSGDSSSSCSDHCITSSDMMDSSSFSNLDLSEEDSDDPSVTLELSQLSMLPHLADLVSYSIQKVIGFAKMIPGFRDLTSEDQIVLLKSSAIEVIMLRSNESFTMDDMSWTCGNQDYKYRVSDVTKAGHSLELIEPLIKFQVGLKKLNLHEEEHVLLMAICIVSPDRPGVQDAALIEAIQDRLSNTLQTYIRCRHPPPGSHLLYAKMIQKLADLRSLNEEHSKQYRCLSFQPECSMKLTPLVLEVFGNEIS
#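 Measured by FP: displacement of SRC2-3 coactivator peptide from VDR by library compounds, following a two-hour ambient incubation.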
# HP1b chromo inh: HTS for Inhibitors of HP1-beta Chromodomain Interactions with Methylated Histone Tails; Chromobox protein homolog 1 (Homo sapiens), P83916; AlphaScreen HP1-beta / biotin-H3K9me3 peptide binding; Potency, µM (doses to about 114 µM), for the others: at the highest dose activity change, negative = inhibition, hits mostly inhibitors; 390,000 compounds, 0.56% hits; further: nearly all actives have a fitted effect of over 70% in size
# Target sequence (P83916 whole entry, looked up): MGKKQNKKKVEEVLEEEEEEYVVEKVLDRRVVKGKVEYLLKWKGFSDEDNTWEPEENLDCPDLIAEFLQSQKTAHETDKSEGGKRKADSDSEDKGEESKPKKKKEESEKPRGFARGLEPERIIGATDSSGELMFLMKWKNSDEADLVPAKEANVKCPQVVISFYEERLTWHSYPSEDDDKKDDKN
#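 Compound inhibition of the preformed complex between 50 nM HP1-beta and 50 nM biotinylated H3K9me3 peptide was read by AlphaScreen. Buffer was PBS pH 7.4 with 0.01% Tween-20. Incubations ran 30 min at room temperature, with 10 ug/mL donor/acceptor beads.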
# * hit, by the source's call; ? = inconclusive; . = no result shown; ! = a repeat was not active; [ ] = dose if it differs, or a comment. The call rests on the fitted dose curve; in most records, active means well fitted curve in the direction sought with a large enough effect; inconclusive means small, poorly fitted or top-dose-only effect, or another doubt; inactive means no such curve, though single readings can be large; an effect the other way counts as inactive or inconclusive. Potency means the concentration at half of the fitted maximal effect.
SMILES,L3MBTL1 inh,JMJD2A Tudor inh,PLK1 PBD block,BAZ2B inh,VDR inhibitor,HP1b chromo inh
Cc1cc(C)c(-c2n[nH]c3c2C(c2ccccc2F)N(Cc2ccco2)C3=O)c(O)c1 (centres undefined),.,-31%,.,?,-2%,19%
Cc1cc([N+](=O)[O-])cnc1Sc1nccn1C,7%,-9%,-4%,50µM*,-14%,35%
Cc1ccc(NC(=O)CNC(=O)N2CC(=O)Nc3ccccc32)cc1F,.,?,7.5µM*,-3%,?,4%
COc1ccc([N+](=O)[O-])cc1N(CC(=O)N1CCN(Cc2ccccc2)CC1)S(C)(=O)=O,6%,?,12µM*,11%,50µM*,-5%
O=C(Cc1ccccc1)NC1(O)C(=O)c2ccccc2C1=O,.,-3%,-15%,-17%,35µM*,17%
CCCOC(=O)CSc1ncnc2sc3c(c12)CCC(C)C3 (centres undefined),.,200%,.,271%,-11%,235%
CCN(CC)C(=O)[C@H]1CC(CC(=O)NCCCOC)C(=O)N2CCc3c([nH]c4ccccc34)[C@]12C (some centres undefined),-1%,-12%,-17%,.,-5%,18%
CC/C(=N/Nc1cccc(C)c1)c1cnnc(SC)n1,-9%,56µM*,-6%,-35%,-3%,17%
COc1ccc(-n2c(=O)c3ccccc3n(Cc3ccc(F)cc3Cl)c2=O)cc1OC,.,-1%,.,5%,-6%,36%
CCCCC/C=C\C/C=C\C/C=C\C/C=C\CCCCCC(=O)NCCc1ccc(O)c(O)c1,.,.,.,.,3%,.
CCN1/C(=C/c2ccc3cc(C)ccc3[n+]2CC)Sc2cc(C)c(C)cc21,?,?,5%,45µM*,7%,?
CC(C)C[C@@H](CC(=O)N[C@H](CC(=O)N[C@@H]1CCCC[C@H]1C(=O)N[C@H](CC(=O)N[C@@H](CCC(=O)O)CC(=O)O)Cc1c[nH]c2ccccc12)C(C)C)NC(=O)[C@@H]1CCCC[C@H]1N,.,.,.,.,0%,.
C/C(=N/NS(=O)(=O)c1ccccc1)c1ccc(NC(=O)C2CC2)cc1,-4%,-18%,-18%,2%,21%,20%
Fc1ccc(OCCCCCCN2CCCC2)cc1,-6%,-19%,-7%,6%,3%,13%
CC(C)(C)c1ccccc1NC(=O)CSc1nc(-c2cccs2)cc(C(F)(F)F)n1,.,8%,.,2%,9%,59%
COC(=O)c1ccc(N=Nc2ccccc2)cc1,?,?,5%,13µM*,5%,?
O=[N+]([O-])c1cc2ccccc2c(O)c1O,.,.,5.3µM*,.,.,.
O=C(CSc1nc(-c2cccs2)cc(C(F)(F)F)n1)Nc1cc(OCC(F)(F)F)cc([N+](=O)[O-])c1,9%,22µM*,-4%,-7%,18%,-4%
C[C@@H]1CCCCO[C@@H](CN(C)Cc2ccncc2)[C@@H](C)CN([C@H](C)CO)C(=O)c2cc(NC(=O)c3ccccc3)ccc2O1,.,.,-13%,.,.,.
O=C(c1cnccn1)N1CCC2(CCCN(c3ccncc3)C2)CC1,.,.,.,.,5%,.
O=C(c1ccc([N+](=O)[O-])s1)N1CCN(c2ncccn2)CC1,.,.,-3%,.,.,.
N#C/C(=C\c1cc(Cl)c(OCc2ccc(Cl)cc2)c(Cl)c1)C(N)=O,.,.,.,12%,.,.
O[C@@H]1CCN2Cc3ccccc3N=C12,.,.,.,.,3.5µM*,.
Cc1ccc(NC(=O)NNC(=O)c2ccccc2)cc1,-3%,-5%,-9%,-31%,-3%,30%
O=C(Oc1c(Br)cc(C(=S)N2CCOCC2)cc1Br)c1ccc(Cl)cc1,-21%,?,6.7µM*,?,?,?
SMILES,L3MBTL1 inh,JMJD2A Tudor inh,PLK1 PBD block,BAZ2B inh,VDR inhibitor,HP1b chromo inh
c1ccc(Nc2ncnc3sc4c(c23)CCC4)cc1,-4%,-2%,-2%,4%,1%,23%
O=C1c2ccccc2C(=O)c2c(O)c(O)cc(O)c21,?,22µM*,27µM*,.,50µM*!,11µM*
O=C1NC(c2cc(Cl)cc([N+](=O)[O-])c2O)Nc2ccccc21 (centres undefined),10%,?,?,40µM*,-13%,-4%
Clc1ccccc1CN1CCSCC1,-5%[2.29 µM],25µM*,0%,?,-12%,?
N#Cc1c2n(c3c(=S)nc[nH]c13)CCCCC2,-1%,35µM*,-10%,-32%,-5%,-12%
CN1CCN(CCOc2ccc(Cl)c(Cl)c2)CC1,0%,0.79µM*,4%,50µM*,-7%,16µM*
COc1cccc(/C=N/NC(=O)c2c(-c3ccccc3)noc2C)c1O,-4%,?,-6%,45µM*,-11%,19%
CC(C)c1ccc2occ(CC(=O)Nc3cccc(C(F)(F)F)c3)c2c1,.,32%,.,1%,16%,71%
Cc1cnc(NC(=O)CSc2ncc(-c3ccccc3)n2Cc2ccco2)s1,.,?,-5%,22µM*,5%,-2%
Cc1ccc(N2C(=O)[C@@H]3CSC(c4ccc(Cl)cc4)N3C2=O)cc1 (some centres undefined),.,4%,.,4%,6%,42%
CCOc1ccccc1C(=O)N(Cc1cc(OC)c(OC)c(OC)c1)c1ccccn1,.,-8%,.,-2%,13%,36%
Cc1cccc(CCn2c(=O)c3ccccc3n(Cc3cccc(F)c3)c2=O)c1,.,36%,.,35%,-22%,62%
Oc1c(C(Nc2nc3ccccc3s2)c2ccco2)ccc2cccnc12 (centres undefined),-27%,?,-12%,50µM*,-21%,-4%
COc1ccc(CNC(=O)c2cc(C3CC3)nc3c2cnn3C(C)C)cc1,1%,8%,10%,1%,0%,58%
COc1ccc(-c2cnc3c(NC(C)=O)cc(-c4ccc(S(C)(=O)=O)cc4)cn23)cc1OC,.,.,-13%,.,.,.
N#Cc1nc(Nc2cc(F)cc(F)c2)nc(NC2CCCC2)n1,.,-12%,.,.,.,.
CCN(CC)CCCNC1=C(Cl)C(=O)c2ccccc2C1=O,-25%,-30%,-6%,-26%,10%,-15%
Cc1ccc(CNC(=O)CCS(=O)(=O)c2cc3c(cc2Cl)NC(=O)CO3)cc1,.,?,27µM*,?,?,11%
COc1ccc([C@@H]2CC(=O)c3c(O)cc(O[C@@H]4O[C@H](CO[C@@H]5O[C@@H](C)[C@H](O)[C@@H](O)[C@H]5O)[C@@H](O)[C@H](O)[C@H]4O)cc3O2)cc1O,.,?,-1%,50µM*,-8%,-14%
